SARS PLP yeast: qHTS of Yeast-based Assay for SARS-CoV PLP; 330,000 compounds, 0.19% hits; S. cerevisiae expressing SARS-CoV PLpro, growth rescue; AID 485353, 2010; Potency, µM (series often up to 32.9 µM), without a hit: at the highest dose activity, positive = growth rescue, actives largely listed as activators; calls by dose curve; note: 0% is about no effect; nearly all actives have a fitted effect of over 55% in size
HCV inh: qHTS Assay for Inhibitors of Hepatitis C Virus (HCV) | AID 651820, 2012 | Potency, µM (doses to about 41.8 µM), for the others: at the highest dose activity change, negative = inhibition, usual class: inhibitors | 340,000 compounds, 3.4% hits | Huh7.5.1 HCVcc-Cre infection, luciferase reporter, 44 h; note: % is set by controls: 0 for no effect and ±100 for the full control effect
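Whole-lifecycle infectious HCVcc-Cre system; cells 1,000/well, compound then virus (~0.5 moi) added 4 h after plating, 44 h culture. Luciferase read 15 sec following 15 min substrate incubation, room temp.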
Pf growth 96h: Primary qHTS for delayed death inhibitors of the malarial parasite plastid, 96 hour incubation; Potency, µM (series often up to 28.7 µM), for the others: at the top dose activity change, negative = inhibition, actives largely listed as inhibitors; 320,000 compounds, 6.9% hits; P. falciparum luciferase reporter growth, 96 h; note: % is set by controls: 0 for no effect and ±100 for the full control effect
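Compounds incubated with erythrocytes infected by luciferase-expressing P. falciparum (2% hematocrit, 0.05% parasitemia final) for 96 hours, 37 C in 5% CO2. Growth inhibition scored as decreased luciferase luminescence.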
Pf growth 48h: Primary qHTS for delayed death inhibitors of the malarial parasite plastid, 48 hour incubation | P. falciparum luciferase growth in erythrocytes, 48 h | 310,000 compounds, 5.9% hits | Potency, µM (highest dose often 28.7 µM), for inactives: at the highest dose activity change, negative = inhibition, usual class: inhibitors; note: % is set by controls: 0 for no effect and ±100 for the full control effect
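Compounds are pin-transferred into medium, infected erythrocytes (2% hematocrit, 0.1% parasitemia final) are added, and plates sit one parasite generation at 37 C in 5% CO2. Detection reagent is then added and luminescence measured.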
AMA1-RON2 inh: qHTS for Inhibitors of AMA1-RON; Towards Development of Antimalarial Drug Lead: Primary Screen. Plasmodium falciparum AMA1 (3D7) - RON2 peptide interaction. AlphaScreen AMA1-biotinylated RON2 peptide binding. Potency, µM (doses to about 58.2 µM), inactives show top-dose activity change, negative = inhibition, actives largely listed as inhibitors. 360,000 compounds, 0.2% hits. AID 720542, 2013;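 note: 0% = vehicle wells and -100% = peptide control; nearly all actives have a fitted effect of over 45% in size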
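AMA1 (3D7) with his tag at 25 nM final met compounds first, then biotinylated RON2 peptide at 25 nM; detection used donor plus acceptor beads, 10 µg/mL apiece, read by AlphaScreen after 30 min at room temperature.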
NS1 inh: qHTS Assay for Inhibitors of Influenza NS1 Protein Function; 270,000 compounds, 0.4% hits; AID 2326, 2010; Potency, µM (highest dose often 46.1 µM), without a hit: at the highest dose activity, positive = more growth; calls by dose curve; note: actives are rising curves; nearly all actives have a fitted effect of over 50% in size
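OD600 was taken as the measure of yeast growth restored by compound in an NS1-expressing S. cerevisiae strain. Cells had been washed out of glucose medium and diluted 1:100 into galactose -URA medium, pH 6.0.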
* hit, by the source's call; ? = inconclusive; . = not tested or not shown; [ ] = dose if it differs, or a comment. In the library only some 12% were active in any assay of this set; here they are far more common. Unless noted, calls come from the whole dose curve; as a rule, active = well fitted curve in the direction sought with a large enough effect; inconclusive = small, poorly fitted or top-dose-only effect, or another doubt; inactive = no such curve, though single readings can be large; an effect the other way counts as inactive or inconclusive. Potency is the fitted concentration of half-maximal effect.

SMILES	SARS PLP yeast	HCV inh	Pf growth 96h	Pf growth 48h	AMA1-RON2 inh	NS1 inh
COc1cc(CNCc2ccccc2)cc(Cl)c1OC	-1%	-6%	-11%	-2%	9%	-2%
O=C(OCc1c(F)cccc1Cl)c1cc([N+](=O)[O-])ccc1N1CCOCC1	4%	11µM*	7%	?	?	.
CCN1C(=O)[C@@H]2Cc3c([nH]c4ccccc34)C(c3ccc(OC)cc3)N2C1=S (stereo partly specified)	-1%	?	?	15µM*	-14%	8%
CCOC(=O)CN(Cc1ccccc1)C(=O)OC(C)(C)C	3%	.	22%	17%	.	-14%
CCc1cc(=O)oc2cc3occ(C)c3cc12	1%	?	21%	5%	6%[2.32 µM]	6%
CCOC(=O)CCC(=O)Nc1ccc(S(=O)(=O)N2CCCCC2)cc1	0%	1%	5.2µM*	-3%	-11%	0%
COC(=O)c1cc2ccsc2n1Cc1cccc(F)c1	-26%	-10%	?	-1%	28%	-7%
COc1ccccc1C(=O)Nc1ccnn1C1CCN(C(=O)c2ccoc2C)CC1	1%	6%	?	15%	8%	2%
COc1ccc(NC(C)C(=O)N/N=C/c2ccc([N+](=O)[O-])s2)cc1 (stereo unspecified)	-28%	?	27%	?	-13%	-9%
Nc1nnnn1/N=C/c1ccccc1Cl	.	.	.	.	7%	.
O=C(COC(=O)c1ccc(O)cc1)Nc1ncc(Cl)cc1Cl	2%	-17%	0%	11%	-5%	8%
Cc1cc(NC(=O)c2cc3ccccc3o2)ccc1NC(=O)c1ccccc1	-9%	?	-24%	16%	-4%	3%
CC(=O)N[C@@H]1C(O[C@H]2O[C@H](C(=O)O)C(O)[C@H](O)[C@H]2O)[C@H](O)[C@@H](CO)O[C@H]1O[C@@H]1C(C(=O)O)O[C@@H](O[C@H]2[C@H](O)[C@@H](CO)OC(O)[C@@H]2NC(C)=O)[C@H](O)[C@H]1O (stereo partly specified)	.	.	1.7µM*	2%	.	.
Cc1ccc(C(=O)c2c3ccc(C(F)(F)F)cc3[n+]([O-])n2CCCN)cc1	-9%	?	?	?	6%	.
Cc1nnc(SCC(=O)c2c(N)n(C)c(=O)n(C)c2=O)n1Cc1ccccc1	22µM*	-6%	2%	-6%	9%	3%
CCC(CC)C(=O)Nc1c2c(nn1-c1ccc(OC)cc1)CS(=O)C2 (stereo unspecified)	-4%	7%	0.033µM*	.	0%	-6%
COC(=O)c1ccc(NC(=O)CSc2nnc(COc3ccccc3)n2C)cc1	3%	4%	60%	8.3µM*	-5%	4%
O=C1CN(C(=O)NCCC(=O)NC2CCCCC2)c2ccccc2N1	1%	7%	-23%	-6%	-5%	-6%
COc1ccc(N(CC(=O)NCc2ccc(Cl)cc2)S(=O)(=O)c2c(C)noc2C)cc1	0%	-25%	8.3µM*	?	1%	-2%
O=C(CN(c1ccccc1)S(=O)(=O)c1ccccc1)N/N=C/c1ccco1	-21%	-2%	3.7µM*	7%	6%	-8%
COc1ccc(S(=O)(=O)N2CCOCC2)cc1NC(=O)COc1ccc(C)cc1	1%	-14%	.	.	-2%	.
COCCCn1c(C)cc(C(=O)COC(=O)C23CC4CC(CC(O)(C4)C2)C3)c1C	0%	?	83%	93%	-23%	.
Cc1ccccc1CN1CCC(CNC(=O)C2CCCN(c3ncnc4c3nc3n4CCCCC3)C2)CC1 (stereo unspecified)	0%	-19%	6.6µM*	12µM*	4%	12%
CC(C)C[C@H](NC(=O)c1nc[nH]c1C(=O)N[C@@H](CC(C)C)C(=O)OC(C)(C)C)C(=O)OC(C)(C)C	-4%	?	8.3µM*	6.6µM*	187%	-7%
S=C(Nc1ccccc1)Nc1ccc(OCc2ccc(Cl)cc2Cl)cc1	-3%	?	?	5.9µM*	47%	8%
SMILES	SARS PLP yeast	HCV inh	Pf growth 96h	Pf growth 48h	AMA1-RON2 inh	NS1 inh
Cc1ccc(-c2cn(S(=O)(=O)c3ccc(C)cc3)nc2N)cc1	2%	3%	?	.	2%	-2%
CCc1ccccc1N1C(=O)CN(Cc2cc(OC)c(OC)c(OC)c2)C1=S	-3%	32µM*	?	5.2µM*	-6%	2%
CCC(=NCCC(c1ccccc1)c1ccccc1)c1c(O)n(C)c(=O)n(C)c1=O	19%	0%	30%	1%	-9%	-5%
CC(C)(CNc1ccc(C(F)(F)F)cc1[N+](=O)[O-])N1CCOCC1	-1%	-29%	5.9µM*	9.3µM*	-8%	7%
CCc1ccc(Nc2n[n+](-c3ccccc3)c(-c3c(Cl)cccc3Cl)s2)cc1	-6%	5.6µM*	?	10µM*	?	-92%
CC(NC(=O)c1cc(COc2ccc(-n3cncn3)cc2)on1)c1ccc(F)cc1 (stereo unspecified)	.	.	.	.	-6%	.
COc1cc(SC)ccc1C(=O)Nc1ccccn1	-14%	?	395%	190%	-14%	-76%
CC[n+]1c(/C=C/C=C/N(C(C)=O)c2ccccc2)sc2cc(OC)ccc21	-7%	?	13%	9.3µM*	?	7%
CCOC(=O)/C=C/C(=O)Nc1ccc(S(=O)(=O)Nc2cc(C)on2)cc1	-3%	5%	26%	10µM*	8%	3%
COc1ccc2c(C(=O)c3ccc(Cl)cc3)n(CCCC(N)=O)[n+]([O-])c2c1	3%	10%	?	9.3µM*	1%	.
Cc1c(C)n(CCCN(C)C)c2ncnc(Nc3ccccc3)c12	0%	?	4%	18%	-2%	5%
CCOC(=O)Nc1ccc(S(=O)(=O)Nc2cc(C)on2)cc1	1%	4%	54%	-11%	-6%	1%
O=C(NC[C@@H]1CC[C@@H](Cc2ccc(-c3ccccc3)cc2)O1)Nc1ccc(Br)cc1	-13%	5µM*	.	.	-4%	.
Cc1ccc(NC(=O)C2(C)CCN2Cc2ccccc2OC(F)F)cc1 (stereo unspecified)	.	.	.	.	12%	.
O=C(N/N=C/c1ccc([N+](=O)[O-])o1)c1cn(-c2ccccc2)nc1-c1ccc(Cl)cc1	0%	?	?	4.7µM*	20%	3%
O=C(Nc1ccccc1)c1ccc2nc(-c3ccco3)c(-c3ccco3)nc2c1	0%	8.9µM*	.	?	-8%	-40%
Cc1ccc(-n2ccnc2SCC(=O)N(CC(C)C)C2CCS(=O)(=O)C2)c(C)c1 (stereo unspecified)	3%	0%	4.1µM*	?	-12%	-6%
CC(C)CC1NC(=O)N(CC(=O)Nc2cc(F)ccc2F)C1=O (stereo unspecified)	-10%	13%	37%	1%	5%	.
OC(c1ccc(F)cc1)c1nc(-c2cnc3ccccc3c2)cs1 (stereo unspecified)	.	.	.	.	-2%	.

Screening data deposited in PubChem BioAssay by National Center for Advancing Translational Sciences (NCATS).
